EPAC1 antag – EPAC1 (human) antagonism; O95398; EPAC1 GEF assay, Rap1b-BODIPY-GDP exchange fluorescence; Potency, µM (top dose mostly 115 µM), for the others: at the top dose activity change, negative = inhibition, most hits filed as inhibitors; 0.14% of 360,000 active; AID 720709;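 further: plate controls were vehicle for no effect and positive control for full effect; nearly all actives have a fitted effect of over 50% in size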
EPAC2 antag – EPAC2 (human) antagonism; Potency, µM (top dose mostly 114 µM), without a hit: at the top dose activity, negative = inhibition, hits mostly inhibitors; 0.18% of 360,000 active; EPAC2 GEF exchange of Rap1B-BODIPY-GDP, fluorescence; further: on the % scale 0 is the no-effect control and ±100 the full control effect; nearly all actives have a fitted effect of over 45% in size
BRCA1 expr act – activators of BRCA1 expression; AID 624202; Potency, µM (titrated, usually from 46.1 µM), for inactives: at the top dose activation, usual class: activators; MCF7-BRCA1-FFLuc reporter, luminescence, 48 h; response scale: scaled: vehicle 0%, 10 µM genistein 100%; 1.1% of 380,000 active; further: nearly all actives have a fitted effect of over 80% in size
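First, MCF7-BRCA1-FFLuc cells (2000/well) attach for 2 h; next, compounds are pin-added and incubated 48 h at 37 °C; finally, luciferase reagent is added and luminescence read after 15 min.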
RGS4 inh – human RGS4 inhibition. P49798. Transcreener GDP fluorescence polarization, RGS4-accelerated GTP hydrolysis. Potency, µM (highest dose often 114 µM), for inactives: top-dose activity change, negative = inhibition, most hits filed as inhibitors. 0.039% of 390,000 active; further: on the % scale 0 is the no-effect control and ±100 the full control effect; nearly all actives have a fitted effect of over 75% in size
Target sequence (P49798 whole entry, looked up): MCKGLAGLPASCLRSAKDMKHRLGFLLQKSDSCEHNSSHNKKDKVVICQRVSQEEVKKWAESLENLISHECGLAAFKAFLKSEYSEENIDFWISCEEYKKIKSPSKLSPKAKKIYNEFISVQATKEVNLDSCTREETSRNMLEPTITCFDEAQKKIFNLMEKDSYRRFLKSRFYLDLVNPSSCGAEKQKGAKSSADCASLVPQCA
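MLSMR compounds (23 nl, pin-transferred) preincubated 10 min at room temperature with a 500nM (2x) first reagent, then RGS4 at 900nM (2x) plus Transcreener GDP mix added; fluorescence polarization (620/688 nm) read before and after 90 min at 30 °C.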
EPAC2 agonist – agonists of human EPAC2 (RAPGEF4); Q8WZA2; EPAC2 activation, biochemical qHTS; response scale: 100% = 6.5 mM cAMP response; Potency, µM (series often up to 154 µM), inactives show at the highest dose activation, usual class: activators; 0.079% of 360,000 active; further: nearly all actives have a fitted effect of over 50% in size
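Fluorescence exchange assay: 100 nM EPAC2 with 250 nM RAP1B-BODIPY-GDP and 50 uM GDP; compounds tested as a concentration-titration series (qHTS). Loss of Rap1-bound BODIPY-GDP fluorescence read at 480/540 nm; data normalized to 6.5 mM cAMP.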
EPAC1 ag – activates human EPAC1 exchange factor. O95398. EPAC1 agonist qHTS, biochemical assay; response scale: 100% = response to 6.5 mM cAMP. Potency, µM (doses to about 154 µM), for inactives: at the highest dose activation, usual class: activators. 0.073% of 360,000 active; further: nearly all actives have a fitted effect of over 60% in size
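Multi-concentration qHTS readout: loss of Rap1B-bound BODIPY-GDP fluorescence driven by 100 nM EPAC1 with excess GDP (50 uM), monitored kinetically at room temperature; agonist response expressed relative to 6.5 mM cAMP.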
Numbers without * were called inactive; ? = inconclusive; · = not tested or not shown; [ ] = dose if it differs, or a comment. Sampled rows, rich in hits. Any-hit rate of the full collection: about 1.3%. The call rests on the fitted dose curve; in most records, active means well fitted curve in the direction sought with a large enough effect; inconclusive means small, poorly fitted or top-dose-only effect, or another doubt; inactive means no such curve, though single readings can be large; an effect the other way counts as inactive or inconclusive. Potency means the concentration at half of the fitted maximal effect.

SMILES	EPAC1 antag	EPAC2 antag	BRCA1 expr act	RGS4 inh	EPAC2 agonist	EPAC1 ag
COc1cc(C(=O)Nc2ccc3c(c2)OCCO3)ccc1OC(F)F	-3.5%	-8.8%	11.2µM*	12.6%	17.8%	10.5%
O=C(CSc1nc2ccccc2o1)N/N=C/c1ccc(O)c(O)c1	50.1µM*	-11.2%	2.3%	-2.8%	10.1%	2.8%
CC1CN(CCCOc2ccccc2[N+](=O)[O-])CC(C)O1 (configuration not stated)	2.8%	-1.9%	5.3%	23.9%	8.7%	-1.1%
Cc1cccc(NC(=O)Cn2nnc3ccccc32)c1	2.5%	0.9%	12.6µM*	2.0%	21.8%	13.3%
O=[N+]([O-])c1ccccc1OCCCn1cnc2ccccc21	0.3%	2.5%	2µM*	11.5%	-7.8%	2.1%
COc1ccc(OC)c(S(=O)(=O)N/N=C\c2ccc3c(c2)OCO3)c1	-16.7%	-0.7%	12.6µM*	-3.7%	8.5%	-3.4%
CCOc1cc(/C=N/Nc2ccc(S(=O)(=O)Nc3ccccc3C(=O)O)cc2[N+](=O)[O-])cc(Cl)c1O	50.1µM*	4.4%	0.9%	·	3.5%	-2.6%
CC1(C(=O)Nc2ccc3c(c2)OCCO3)CCN1Cc1ccc(-c2ccccn2)cc1 (configuration not stated)	5.4%	-12.8%	7.6%	·	-11.1%	-9.4%
CCOC(=O)N/N=C\c1cccc(OC)c1OC/C=C/c1ccccc1	-10.8%	-16.1%	5.0%	-3.2%	4.9%	8.5%
CC(=O)OCCn1c(C)[n+](CCOC(C)=O)c2cc(Cl)c(Cl)cc21	-3.7%	1.9%	-6.8%	-16.7%	-1.6%	1.0%
COC(=O)c1sc(NC(=O)c2cc(C)on2)nc1C	-6.7%	0.1%	10µM*	31.2%	5.8%	3.8%
Cn1c(SCc2ccc(F)cc2)nnc1-c1cccs1	1.4%	7.7%	4.47µM*	1.7%	1.3%	2.9%
CCOC(=O)C1=C(Cc2ccc(F)cc2)C(=O)c2ccccc2C1=O	-11.8%	-25.6%	-47.4%	?	15.6%	23.3%
Cc1ccc(CCNS(=O)(=O)c2cc3c(cc2C)n(C)c(=O)c(=O)n3C)cc1	-13.4%	-7.0%	6.0%	0.0%	5.5%	3.0%
COc1ccccc1/C=N/Nc1nncc2ccccc12	-28.1%	1.5%	10µM*	15.1%	-0.7%	5.6%
COc1cc(NC(=S)NCCC(c2ccccc2)c2ccccc2)cc(OC)c1	59.6%	-8.4%	-20.1%	-17.3%	5.1%	89.1µM*
CCOC(=O)c1ccc(/[N+]([O-])=C/c2ccccc2)cc1	11.4%	26.0%	?	?	0.4%	-14.7%
COc1ccc(OC)c(S(=O)(=O)N2CCC(C(=O)N3CCCC3)CC2)c1	-2.9%	1.7%	0.9%	1.8%	-2.1%	-6.0%
N/C(Cc1cccs1)=N\OC(=O)COc1ccc(Br)cc1Cl	-17.3%	-0.4%	?	23.0%	17.3%	7.7%
CCOC(=O)Cc1c(C)nc2c(-c3cccc(Br)c3)cnn2c1C	-0.1%	23.0%	-46.4%	-32.9%	-0.2%	-7.6%
COc1ccc(S(=O)(=O)N(C(=O)c2ccncc2)c2ccc(OC(=O)c3ccncc3)cc2)cc1	-1.6%	6.0%	0.8%	-23.7%	0.8%	7.8%
CCN(CC)C(=O)CCc1nnc(Cc2cccc(C(F)(F)F)c2)o1	22.9%	-4.2%	10µM*	-23.8%	29.2%	6.8%
O=C(NCc1ccco1)Nc1ccc(Br)cc1Cl	3.8%	11.2%	12.6µM*	5.3%	6.1%	-2.8%
CC(c1ccccn1)N(C)C(=O)c1ccc2nc(Cc3ccccc3F)oc2c1 (configuration not stated)	-27.1%	11.6%	11.2µM*	-12.0%	11.4%	26.3%
O=C(N/N=C/c1ccccc1F)c1cccc2ccccc12	0.7%	9.1%	35.2%	-1.4%	3.3%	5.6%
SMILES	EPAC1 antag	EPAC2 antag	BRCA1 expr act	RGS4 inh	EPAC2 agonist	EPAC1 ag
Cc1ccc(S(=O)(=O)Nc2cc(-c3ccc(Cl)cc3)nn2C)cc1	-12.0%	1.6%	0.7%	9.3%	0.4%	-0.5%
CC1CCc2sc(C(=O)NC3CCCCC3)cc2C1 (configuration not stated)	11.4%	1.0%	11.2µM*	24.3%	3.4%	7.9%
O=C(Nc1ccc(F)cc1)N1CCN(c2ccc3nnc(-c4ccc(F)cc4)n3n2)CC1	-8.5%	-10.1%	-32.2%	-6.9%	9.8%	-4.4%
c1cnc(SCCCOc2ccc3ccccc3c2)nc1	?	5.3%	11.2µM*	11.3%	7.3%	8.1%
Cc1ccc(NC(=O)c2ccc(S(=O)(=O)N3CCOCC3)cc2)nc1	-3.4%	-2.7%	1.3%	-25.7%	-1.4%	7.4%
Cc1ccc(CN2C(=NC(=O)CCC(=O)O)SC3CS(=O)(=O)CC32)cc1 (configuration not stated)	-6.1%	0.5%	0.0%	-2.1%	8.6%	6.0%
CN(C)/C=C1\SC(=S)N(c2ccc(F)cc2)C1=O	-10.1%	-3.7%	61.6%	-44.0%	-3.7%	-21.0%
CCc1ccc(NC(=O)c2cc(C)on2)cc1	0.8%	-2.7%	?	30.8%	5.1%	14.1%
O=C(C1=C[C@@H](c2ccccc2)C[C@@H](OCCCCO)O1)N1CCOCC1	7.0%	11.2%	0.0%	14.6%	7.2%	4.0%
CCOC(=O)C(=O)N(Nc1ccc(C)cc1)c1ccc(C)cc1	-16.0%	-14.9%	11.2µM*	29.8%	17.7%	8.4%
CC1CC(C)CN(C(=O)COC(=O)c2c[nH]c3ccccc23)C1 (configuration not stated)	-6.6%	3.3%	-27.6%	-32.9%	5.4%	-14.0%
S=C(Nc1ccccn1)c1ccccn1	2.3%	-3.1%	7.08µM*	-35.6%[11.4 µM]	5.9%	6.7%
CC1CCCN(Cc2c(O)ccc3c(=O)c(-c4ccc(Cl)cc4)coc23)C1 (configuration not stated)	-6.0%	-4.5%	2.5%	-12.3%	-4.5%	-7.8%
COc1ccc(Nc2nc(N)c3ccccc3n2)c(OC)c1	2.9%	3.9%	3.55µM*	-5.3%	9.9%	3.6%
O=[N+]([O-])c1ccc(-c2nc3ccc([N+](=O)[O-])cc3[nH]2)cc1	3.7%	12.6%	-23.6%	-28.0%[11.4 µM]	0.5%	3.0%
Cc1ccc(NC(=O)CC2(CC(=O)O)CCCC2)c(C)c1	-17.7%	-6.5%	-4.5%	10.7%[56.9 µM]	4.1%	6.2%
Cn1c(N)c(C(=O)CSc2nnc(-c3c[nH]c4ccccc34)n2C2CC2)c(=O)[nH]c1=O	?	50.1µM*	-7.0%	?	63.1µM*	9.6%
Brc1ccc(NC2=Nc3ccccc3CC2)cc1	-5.7%	-3.6%	8.91µM*	-41.9%[56.9 µM]	-3.7%	8.2%
Cc1ccc(Cl)c2sc(N3CCN(C(=O)c4ccco4)CC3)nc12	-8.4%	-2.4%	-32.0%	-18.2%	-0.3%	100µM*
Nc1nc(N)nc(COc2ccccc2)n1	6.2%	-2.2%	4.47µM*	11.9%	6.4%	10.2%

High-throughput results from PubChem.
